Common to all, as to assay: DAPPL (digital affinity profiling via proximity ligation, sequencing); 10 mM Tris-HCl pH 7.5, 50 mM NaCl, 1 mM DTT, 4% glycerol, room temperature, 30 min; GST-TFs on glutathione beads, 16-mer random dsDNA library, 0.1% formaldehyde crosslink after washing; high values mean tight binding
One assay concerns the target T1, FLI1 (Homo sapiens, UniProt Q01543 1-452).
T1 sequence: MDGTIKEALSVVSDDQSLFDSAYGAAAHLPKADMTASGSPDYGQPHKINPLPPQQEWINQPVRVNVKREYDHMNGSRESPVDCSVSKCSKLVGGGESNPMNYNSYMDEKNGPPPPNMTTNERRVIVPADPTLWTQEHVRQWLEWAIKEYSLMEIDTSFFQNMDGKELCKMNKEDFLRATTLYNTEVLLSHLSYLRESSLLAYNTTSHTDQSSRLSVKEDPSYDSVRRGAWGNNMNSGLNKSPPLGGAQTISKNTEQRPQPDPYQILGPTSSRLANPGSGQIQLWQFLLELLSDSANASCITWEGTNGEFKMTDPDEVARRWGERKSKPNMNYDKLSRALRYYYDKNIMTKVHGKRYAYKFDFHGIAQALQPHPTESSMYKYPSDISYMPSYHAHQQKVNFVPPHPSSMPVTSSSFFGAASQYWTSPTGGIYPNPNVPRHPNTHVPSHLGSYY
The settings on record: protein: recombinant; tags: N-terminal GST; dsDNA, one strand shown. Summed up:
(§1)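 Pools of DNA-barcoded human transcription factors, expressed in yeast as GST fusions on glutathione beads and combined with a tag-only sample, were incubated with 200 nmole of a 16-mer random double-stranded DNA library. Incubation took 30 min at room temperature in Tris/NaCl/DTT/glycerol buffer and was followed by washing, 0.1% formaldehyde crosslinking, proximity ligation (BsaI/T4 ligase, 1 h, 37 °C), PCR amplification and sequencing on an Illumina NextSeq500. Binding signal is the ratio of a hexamer's read frequency for a factor to its frequency for the tag-only sample.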

The next assay concerns the target T2, ELK1 (Homo sapiens, UniProt P19419 1-428).
T2 sequence: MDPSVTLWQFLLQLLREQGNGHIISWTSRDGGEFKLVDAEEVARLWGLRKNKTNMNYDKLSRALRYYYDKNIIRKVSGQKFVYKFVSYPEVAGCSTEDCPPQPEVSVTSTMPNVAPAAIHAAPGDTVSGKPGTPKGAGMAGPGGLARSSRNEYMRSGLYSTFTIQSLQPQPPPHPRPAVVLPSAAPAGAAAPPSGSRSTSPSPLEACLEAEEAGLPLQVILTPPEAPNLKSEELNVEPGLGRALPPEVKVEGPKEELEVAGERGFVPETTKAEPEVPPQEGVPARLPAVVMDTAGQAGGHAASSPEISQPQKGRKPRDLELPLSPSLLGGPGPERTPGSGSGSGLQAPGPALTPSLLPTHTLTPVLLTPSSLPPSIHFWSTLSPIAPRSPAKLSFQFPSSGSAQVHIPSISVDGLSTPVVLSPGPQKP
Particulars: protein: recombinant; tags: N-terminal GST; dsDNA, one strand shown. An outline of the steps: as §1

The target in the next assay is T3, GABPA (Homo sapiens, UniProt Q06546 1-454).
T3 sequence: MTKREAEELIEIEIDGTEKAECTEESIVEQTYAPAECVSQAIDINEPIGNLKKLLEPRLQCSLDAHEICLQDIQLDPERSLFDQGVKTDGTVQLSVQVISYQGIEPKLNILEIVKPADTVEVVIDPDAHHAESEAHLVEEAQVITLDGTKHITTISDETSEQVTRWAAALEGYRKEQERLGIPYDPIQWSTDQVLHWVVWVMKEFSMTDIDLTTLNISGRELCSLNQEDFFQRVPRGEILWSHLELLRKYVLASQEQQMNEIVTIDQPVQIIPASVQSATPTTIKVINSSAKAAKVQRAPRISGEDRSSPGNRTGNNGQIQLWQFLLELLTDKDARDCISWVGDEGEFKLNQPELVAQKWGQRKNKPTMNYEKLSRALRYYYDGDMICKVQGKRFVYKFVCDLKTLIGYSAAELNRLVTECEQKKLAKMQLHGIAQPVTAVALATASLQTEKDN
Particulars: protein: recombinant; tags: N-terminal GST; dsDNA, one strand shown. Summed up: as §1

Another assay concerns the target T4, ERG (Homo sapiens, UniProt P11308 1-479).
T4 sequence: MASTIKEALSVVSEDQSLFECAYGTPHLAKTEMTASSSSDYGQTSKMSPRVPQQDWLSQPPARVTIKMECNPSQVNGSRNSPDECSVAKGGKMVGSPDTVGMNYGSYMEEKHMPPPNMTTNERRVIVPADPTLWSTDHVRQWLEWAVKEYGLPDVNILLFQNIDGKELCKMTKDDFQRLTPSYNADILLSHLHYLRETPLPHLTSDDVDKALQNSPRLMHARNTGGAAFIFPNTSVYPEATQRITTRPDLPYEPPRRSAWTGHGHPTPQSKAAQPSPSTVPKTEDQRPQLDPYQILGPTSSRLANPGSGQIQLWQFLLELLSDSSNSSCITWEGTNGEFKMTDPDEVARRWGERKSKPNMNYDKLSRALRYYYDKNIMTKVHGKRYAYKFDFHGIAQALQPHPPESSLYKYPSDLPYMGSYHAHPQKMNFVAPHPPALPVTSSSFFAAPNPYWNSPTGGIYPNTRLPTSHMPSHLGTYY
The settings on record: protein: recombinant; tags: N-terminal GST; dsDNA, one strand shown. Summed up:
as §1

For the next assay, the target named is ELF1 (Homo sapiens, UniProt P32519 1-619). The settings on record: protein: recombinant; tags: N-terminal GST; dsDNA, one strand shown. Summed up:
as §1

For a further assay, the target named is SPI1 (Homo sapiens, UniProt P17947 1-270). The settings on record: protein: recombinant; tags: N-terminal GST; dsDNA, one strand shown. Summed up: as §1
The target of a further assay is SPIB (Homo sapiens, UniProt Q01892 1-262). Particulars: protein: recombinant; tags: N-terminal GST; dsDNA, one strand shown. Summed up: as §1
Sequence of SPIB (Q01892 whole entry): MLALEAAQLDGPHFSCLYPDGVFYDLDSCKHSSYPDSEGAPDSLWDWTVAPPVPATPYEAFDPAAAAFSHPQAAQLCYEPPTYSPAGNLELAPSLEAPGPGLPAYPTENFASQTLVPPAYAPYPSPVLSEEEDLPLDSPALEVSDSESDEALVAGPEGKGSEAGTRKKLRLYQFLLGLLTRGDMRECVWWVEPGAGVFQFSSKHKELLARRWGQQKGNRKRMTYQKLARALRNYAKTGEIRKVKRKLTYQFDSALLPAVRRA
Another assay concerns the target T5, ELK3 (Homo sapiens, UniProt P41970 1-407).
T5 sequence: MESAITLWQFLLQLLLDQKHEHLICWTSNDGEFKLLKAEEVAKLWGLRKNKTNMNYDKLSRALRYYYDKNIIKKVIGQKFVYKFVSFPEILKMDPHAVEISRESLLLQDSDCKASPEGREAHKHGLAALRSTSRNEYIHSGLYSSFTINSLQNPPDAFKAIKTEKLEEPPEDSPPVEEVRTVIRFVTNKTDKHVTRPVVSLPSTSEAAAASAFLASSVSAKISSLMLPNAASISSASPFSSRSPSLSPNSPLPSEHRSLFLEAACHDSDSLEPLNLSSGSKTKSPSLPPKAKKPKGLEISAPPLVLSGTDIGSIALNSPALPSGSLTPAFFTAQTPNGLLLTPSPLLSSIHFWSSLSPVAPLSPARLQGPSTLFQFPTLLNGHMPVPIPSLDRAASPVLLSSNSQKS
Particulars: protein: recombinant; tags: N-terminal GST; dsDNA, one strand shown. An outline of the steps: as §1

A further assay addresses T6, FEV (Homo sapiens, UniProt Q99581 1-238).
T6 sequence: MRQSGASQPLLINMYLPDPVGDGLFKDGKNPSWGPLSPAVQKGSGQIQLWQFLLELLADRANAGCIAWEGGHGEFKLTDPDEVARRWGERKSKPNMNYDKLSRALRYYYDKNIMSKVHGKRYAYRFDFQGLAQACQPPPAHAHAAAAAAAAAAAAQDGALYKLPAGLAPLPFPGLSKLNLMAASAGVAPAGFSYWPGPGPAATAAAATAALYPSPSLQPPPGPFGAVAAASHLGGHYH
The settings on record: protein: recombinant; tags: N-terminal GST; dsDNA, one strand shown. An outline of the steps: as §1

A further assay has as its target ETV5 (Homo sapiens, UniProt P41161 1-510). The settings on record: protein: recombinant; tags: N-terminal GST; dsDNA, one strand shown. Summed up:
as §1

Another assay has as its target HSF1 (Homo sapiens, UniProt Q00613 1-529). Particulars: protein: recombinant; tags: N-terminal GST; chain copies: 3; dsDNA, one strand shown. An outline of the steps: as §1
In the next assay the target is T7, SPIC (Homo sapiens, UniProt Q8N5J4 1-248).
T7 sequence: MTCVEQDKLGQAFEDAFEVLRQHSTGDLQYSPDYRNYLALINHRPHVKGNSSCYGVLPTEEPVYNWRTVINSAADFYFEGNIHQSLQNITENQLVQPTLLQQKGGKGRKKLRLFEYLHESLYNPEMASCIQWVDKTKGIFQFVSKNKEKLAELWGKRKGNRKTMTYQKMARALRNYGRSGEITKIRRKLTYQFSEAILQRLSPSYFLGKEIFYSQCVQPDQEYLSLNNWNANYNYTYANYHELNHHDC
The settings on record: protein: recombinant; tags: N-terminal GST; dsDNA, one strand shown. An outline of the steps:
as §1

The target of a further assay is ELF4 (Homo sapiens, UniProt Q99607 1-663). The settings on record: protein: recombinant; tags: N-terminal GST; dsDNA, one strand shown. Summed up:
as §1

A further assay concerns the target T8, ELK4 (Homo sapiens, UniProt P28324-2 1-405).
T8 sequence: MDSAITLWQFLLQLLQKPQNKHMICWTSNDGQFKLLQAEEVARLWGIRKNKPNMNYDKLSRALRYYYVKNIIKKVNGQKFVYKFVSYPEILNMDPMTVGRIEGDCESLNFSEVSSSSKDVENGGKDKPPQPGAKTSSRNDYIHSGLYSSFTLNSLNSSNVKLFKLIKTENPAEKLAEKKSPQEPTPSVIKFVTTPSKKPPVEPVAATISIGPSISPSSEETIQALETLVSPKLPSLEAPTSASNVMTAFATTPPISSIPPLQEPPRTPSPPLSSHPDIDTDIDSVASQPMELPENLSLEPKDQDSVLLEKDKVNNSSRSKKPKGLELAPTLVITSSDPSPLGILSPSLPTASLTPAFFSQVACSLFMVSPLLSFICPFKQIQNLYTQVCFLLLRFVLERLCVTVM
Particulars: protein: recombinant; tags: N-terminal GST; dsDNA, one strand shown. Summed up:
as §1

For the next assay, the target named is T9, ETV2 (Homo sapiens, UniProt O00321 1-342).
T9 sequence: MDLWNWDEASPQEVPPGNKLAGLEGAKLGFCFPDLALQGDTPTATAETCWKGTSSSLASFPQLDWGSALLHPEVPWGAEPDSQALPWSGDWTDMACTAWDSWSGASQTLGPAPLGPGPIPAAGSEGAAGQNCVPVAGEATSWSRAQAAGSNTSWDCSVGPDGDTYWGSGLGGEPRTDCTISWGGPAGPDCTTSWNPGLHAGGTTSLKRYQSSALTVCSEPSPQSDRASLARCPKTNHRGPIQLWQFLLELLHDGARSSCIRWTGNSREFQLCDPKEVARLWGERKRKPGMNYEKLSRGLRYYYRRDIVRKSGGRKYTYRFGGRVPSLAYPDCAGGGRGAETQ
Particulars: protein: recombinant; tags: N-terminal GST; dsDNA, one strand shown. An outline of the steps: as §1

The next assay has as its target T10, ELF3 (Homo sapiens, UniProt P78545 1-371).
T10 sequence: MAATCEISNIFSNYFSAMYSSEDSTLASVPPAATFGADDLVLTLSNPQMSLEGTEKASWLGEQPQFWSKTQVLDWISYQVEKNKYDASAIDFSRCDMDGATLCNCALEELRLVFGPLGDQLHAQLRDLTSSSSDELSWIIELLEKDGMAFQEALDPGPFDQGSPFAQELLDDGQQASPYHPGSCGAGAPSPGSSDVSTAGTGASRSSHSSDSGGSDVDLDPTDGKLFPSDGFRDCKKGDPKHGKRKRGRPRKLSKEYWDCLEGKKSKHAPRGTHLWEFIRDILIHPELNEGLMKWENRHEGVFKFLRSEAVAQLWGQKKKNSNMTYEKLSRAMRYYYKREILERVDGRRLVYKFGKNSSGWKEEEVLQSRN
The settings on record: protein: recombinant; tags: N-terminal GST; dsDNA, one strand shown. Summed up: as §1

A further assay concerns the target CRX (Homo sapiens, UniProt O43186 1-299). The settings on record: protein: recombinant; tags: N-terminal GST; dsDNA, one strand shown. Summed up: as §1
The target of a further assay is ETV1 (Homo sapiens, UniProt P50549 1-477). The settings on record: protein: recombinant; tags: N-terminal GST; dsDNA, one strand shown. Summed up:
as §1

Sequence of CRX (O43186 whole entry): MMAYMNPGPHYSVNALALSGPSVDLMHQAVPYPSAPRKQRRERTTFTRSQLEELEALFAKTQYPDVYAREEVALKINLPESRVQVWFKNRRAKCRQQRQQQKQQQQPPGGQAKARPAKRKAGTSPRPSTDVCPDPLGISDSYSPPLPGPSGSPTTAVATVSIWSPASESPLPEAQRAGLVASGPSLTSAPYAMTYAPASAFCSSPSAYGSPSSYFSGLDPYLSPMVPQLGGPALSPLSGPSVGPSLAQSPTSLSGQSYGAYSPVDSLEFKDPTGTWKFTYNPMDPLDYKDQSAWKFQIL
Sequence of ETV5 (P41161 whole entry): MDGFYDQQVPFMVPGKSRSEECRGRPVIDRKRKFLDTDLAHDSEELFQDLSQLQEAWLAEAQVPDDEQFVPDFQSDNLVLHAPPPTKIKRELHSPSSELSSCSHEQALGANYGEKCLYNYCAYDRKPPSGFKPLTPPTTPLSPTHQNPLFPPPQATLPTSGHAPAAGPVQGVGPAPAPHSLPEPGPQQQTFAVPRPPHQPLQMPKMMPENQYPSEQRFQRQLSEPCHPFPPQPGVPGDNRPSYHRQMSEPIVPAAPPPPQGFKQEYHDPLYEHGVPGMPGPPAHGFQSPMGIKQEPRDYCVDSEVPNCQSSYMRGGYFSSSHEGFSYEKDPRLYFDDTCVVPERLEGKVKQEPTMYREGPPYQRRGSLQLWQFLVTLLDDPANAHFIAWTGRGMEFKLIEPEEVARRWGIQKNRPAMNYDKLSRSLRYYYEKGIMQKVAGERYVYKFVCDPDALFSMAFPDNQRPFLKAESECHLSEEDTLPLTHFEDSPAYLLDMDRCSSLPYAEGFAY
Sequence of HSF1 (Q00613 whole entry): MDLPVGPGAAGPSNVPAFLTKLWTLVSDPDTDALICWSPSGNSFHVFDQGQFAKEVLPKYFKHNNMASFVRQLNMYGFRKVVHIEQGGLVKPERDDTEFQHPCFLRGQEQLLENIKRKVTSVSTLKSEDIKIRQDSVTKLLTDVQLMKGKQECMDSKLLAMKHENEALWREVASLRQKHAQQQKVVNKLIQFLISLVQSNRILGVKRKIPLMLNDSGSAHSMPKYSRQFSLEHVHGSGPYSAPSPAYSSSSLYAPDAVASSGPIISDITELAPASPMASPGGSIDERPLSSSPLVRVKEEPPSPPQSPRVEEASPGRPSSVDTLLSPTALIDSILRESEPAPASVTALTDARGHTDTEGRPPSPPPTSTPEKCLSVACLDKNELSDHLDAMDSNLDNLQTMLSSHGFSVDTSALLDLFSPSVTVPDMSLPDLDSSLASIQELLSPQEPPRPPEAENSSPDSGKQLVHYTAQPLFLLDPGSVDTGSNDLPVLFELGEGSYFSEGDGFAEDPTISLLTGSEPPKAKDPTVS
Sequence of ELF1 (P32519 whole entry): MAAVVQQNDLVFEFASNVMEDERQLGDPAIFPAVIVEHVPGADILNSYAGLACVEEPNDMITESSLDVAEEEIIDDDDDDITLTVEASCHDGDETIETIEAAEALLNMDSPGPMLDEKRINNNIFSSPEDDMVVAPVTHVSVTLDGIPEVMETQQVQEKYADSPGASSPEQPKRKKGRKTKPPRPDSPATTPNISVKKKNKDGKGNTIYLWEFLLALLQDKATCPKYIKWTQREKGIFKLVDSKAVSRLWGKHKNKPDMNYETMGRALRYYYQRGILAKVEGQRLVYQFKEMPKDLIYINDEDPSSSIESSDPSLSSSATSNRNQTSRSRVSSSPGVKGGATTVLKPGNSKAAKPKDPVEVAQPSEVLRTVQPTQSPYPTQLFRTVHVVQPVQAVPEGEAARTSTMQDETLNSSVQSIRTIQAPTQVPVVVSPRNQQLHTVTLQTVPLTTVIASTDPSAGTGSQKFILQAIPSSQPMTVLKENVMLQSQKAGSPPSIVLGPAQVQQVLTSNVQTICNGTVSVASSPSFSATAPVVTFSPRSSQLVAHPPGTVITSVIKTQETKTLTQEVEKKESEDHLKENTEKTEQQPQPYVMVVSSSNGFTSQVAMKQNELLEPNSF
Sequence of ELF4 (Q99607 whole entry): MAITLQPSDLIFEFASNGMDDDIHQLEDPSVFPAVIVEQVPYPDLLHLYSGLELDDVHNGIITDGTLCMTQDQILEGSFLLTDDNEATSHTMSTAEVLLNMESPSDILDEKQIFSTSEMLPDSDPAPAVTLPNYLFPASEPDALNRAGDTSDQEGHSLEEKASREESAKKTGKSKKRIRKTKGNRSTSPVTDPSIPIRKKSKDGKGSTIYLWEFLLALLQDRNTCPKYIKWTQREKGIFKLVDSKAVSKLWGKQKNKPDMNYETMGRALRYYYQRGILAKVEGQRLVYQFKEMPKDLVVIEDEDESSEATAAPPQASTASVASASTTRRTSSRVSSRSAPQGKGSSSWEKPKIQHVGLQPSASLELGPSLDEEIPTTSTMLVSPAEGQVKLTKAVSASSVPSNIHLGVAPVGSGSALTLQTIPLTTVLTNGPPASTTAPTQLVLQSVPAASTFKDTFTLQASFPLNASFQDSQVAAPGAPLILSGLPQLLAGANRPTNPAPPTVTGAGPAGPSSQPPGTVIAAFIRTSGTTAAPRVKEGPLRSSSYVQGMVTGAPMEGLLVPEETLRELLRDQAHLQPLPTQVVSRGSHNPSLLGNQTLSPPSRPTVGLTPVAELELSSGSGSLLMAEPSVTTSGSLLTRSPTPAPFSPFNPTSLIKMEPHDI
Sequence of ETV1 (P50549 whole entry): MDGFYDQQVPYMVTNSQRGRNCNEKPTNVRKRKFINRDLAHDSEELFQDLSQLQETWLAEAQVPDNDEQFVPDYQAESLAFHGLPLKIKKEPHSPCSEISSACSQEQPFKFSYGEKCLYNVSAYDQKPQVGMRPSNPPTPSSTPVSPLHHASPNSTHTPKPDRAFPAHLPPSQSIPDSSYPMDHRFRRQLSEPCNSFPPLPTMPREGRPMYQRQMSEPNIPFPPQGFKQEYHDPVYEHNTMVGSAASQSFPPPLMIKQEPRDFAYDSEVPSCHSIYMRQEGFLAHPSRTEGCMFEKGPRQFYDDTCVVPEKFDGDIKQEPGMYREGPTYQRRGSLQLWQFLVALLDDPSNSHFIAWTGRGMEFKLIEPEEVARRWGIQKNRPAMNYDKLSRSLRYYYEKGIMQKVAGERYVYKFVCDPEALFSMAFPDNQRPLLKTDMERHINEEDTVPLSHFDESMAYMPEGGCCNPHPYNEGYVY

Take TAACGA: the binding signal with FLI1 was 1.09 fold enrichment (6-mer frequency, TF over GST control); in the assay with ELK1, 1.04 fold enrichment (6-mer frequency, TF over GST control); in the assay with GABPA it was 1.07 fold enrichment (6-mer frequency, TF over GST control); with ERG it was 1.08 fold enrichment (6-mer frequency, TF over GST control); in the assay with ELF1, 1.03 fold enrichment (6-mer frequency, TF over GST control); with SPI1, 1.06 fold enrichment (6-mer frequency, TF over GST control). Moreover, the binding signal with SPIB was 1.1 fold enrichment (6-mer frequency, TF over GST control); in the assay with ELK3 it was 1.03 fold enrichment (6-mer frequency, TF over GST control); in the assay with FEV, 1.08 fold enrichment (6-mer frequency, TF over GST control); in the assay with ETV5, 1.06 fold enrichment (6-mer frequency, TF over GST control); with HSF1 it was 1.23 fold enrichment (6-mer frequency, TF over GST control); in the assay with SPIC it was 1.1 fold enrichment (6-mer frequency, TF over GST control). Moreover, the binding signal in the assay with ELF4 is 1.12 fold enrichment (6-mer frequency, TF over GST control); with ELK4, 1.09 fold enrichment (6-mer frequency, TF over GST control); in the assay with ETV2, 1.04 fold enrichment (6-mer frequency, TF over GST control); with ELF3 it was 1.02 fold enrichment (6-mer frequency, TF over GST control); in the assay with CRX, 1.57 fold enrichment (6-mer frequency, TF over GST control); with ETV1, 1.08 fold enrichment (6-mer frequency, TF over GST control).

The values are drawn from article PMC7862700, “An all-to-all approach to the identification of sequence-specific readers for epigenetic DNA modifications on cytosine”.
